Here are results for 58 compounds from the supplement of paper PMC4723716.

Each structure is given as a SMILES string. In all, about 3,600 compounds were measured (“viability index relative to DMSO control”: median about 0.81, lowest 2% from about 0.13 on). The full list was thinned out, with the lowest values kept by preference.
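Note: Saponin-lysis sexual stage assay in serum-free medium: MitoTracker Red CMXRos staining plus saponin, high-content imaging, particle count per well divided by plate mean of DMSO wells.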

The subject of this assay is Plasmodium falciparum NF54 stage V gametocytes. The experiment in a line: viability index relative to DMSO control (fraction); higher = less gametocyte killing. Particulars: 1.25 µM, incubation time: 72 h.
As to `COc1ccc(-c2nc(NC(=O)CS(=O)(=O)c3ccccc3)sc2C)cc1`, the viability index amounted to 1.02. For the compound `CCn1c(CSc2nc(C)cc(C)n2)nnc1SCC(N)=O`, the viability index is 1.13.

For the compound `CN(C)CCNc1cc(-c2ccc3ccccc3c2)nc2ccccc12`, the viability index stood at 0.0331.

`O=C(Nc1cc(Cl)cc(Cl)c1)Nc1cccc(C(F)(F)F)c1` returned a viability index of 1.06. The value for `CCN1CCN(c2cc(C)c3cc(NC(=O)c4cncc(Br)c4)ccc3n2)CC1` was 0.801; that for `CCCCCc1ccc(OCCCC[n+]2cccc(C)c2C)c(CCCCC)c1` was 0.521; that for `Cc1cc([N+](=O)[O-])ccc1-c1ccc(C(=O)Nc2ccc(-c3nc4ccccc4[nH]3)cc2)o1` was 0.622.

As for `O=C(CSc1nc2ccccc2c(=O)n1CCCN1CCOCC1)Nc1cccc(S(=O)(=O)N2CCCCCC2)c1`, the viability index worked out at 0.969.

Turning to `CCOC(=O)C1=C(C)N=c2sc(=Cc3cccc(OCc4cccc5ccccc45)c3)c(=O)n2C1c1ccc(OC)cc1OC` (stereo not drawn), the viability index was found to be 0.924. In the case of `Cc1cccc(-c2nc3cc(NC(=S)NC(=O)c4ccc(Cl)cc4)ccc3o2)c1` it was 0.808. `CCc1ccc2c(c1)C1(NN=C(c3ccc(C)cc3)S1)C(=O)N2` (stereo not drawn) came in with a viability index of 0.127. Regarding `CCOC(=O)C1CCCN(C(=O)c2c(C)oc3c2C(=O)c2ccccc2C3=O)C1` (stereo not drawn), the viability index was determined as 0.726.

In the case of `Cc1cc(N2CCN(C)CC2)nc2ccc(NC(=O)c3ccc(Br)o3)cc12`, the viability index came out at 0.924. As for `c1ccc(CNc2nc(-c3ccccn3)nnc2-c2ccccc2)cc1`, the viability index stood at 0.374.

On to `Oc1ccc2ccccc2c1CNc1nc2ccccc2[nH]1`, for which the viability index was 0.865. In the case of `Cc1cccc(-c2nc3cc(NC(=O)c4ccc([N+](=O)[O-])o4)ccc3o2)c1` it was 0.0679. For the compound `CC(=O)N(C1=C(N2CCOCC2)C(=O)c2ccccc2C1=O)c1cccc(Cl)c1`, the viability index came out at 0.0385. `CCOC(=O)c1nnn(-c2nonc2N)c1-c1ccc(Br)cc1` showed a viability index of 0.676. `COc1cc(Nc2cncc(-c3ccncc3)n2)cc(OC)c1OC`: the viability index was 0.524. In the case of `CC(=O)N(C1=C(N2CCOCC2)C(=O)c2ccccc2C1=O)c1ccc(Cl)c(Cl)c1` it was 0.351; in that of `CCN(CC)Cc1cc(Nc2ccnc3cc(Cl)ccc23)ccc1O`, 0.873. The value for `Cc1c(Cl)cccc1NCC(=O)NN=C1CCCC1` was 0.779; that for `Cc1ccc(-c2cc3c(nn2)-c2ccccc2C3=O)cc1` was 0.65. `COc1cc(OC)c(NC(=O)C2c3ccccc3C(=O)N(CC(C)C)C2c2cccs2)cc1Cl` (stereo not drawn) showed a viability index of 0.0683. The value for `CC(=O)Nc1nc(C)c(-c2csc(Nc3ccc(C)cc3)n2)s1` was 0.351; that for `Cc1ccnc(Nc2nc(-c3ccc(Cl)cc3)cs2)c1` was 0.938.

Compound `O=[N+]([O-])c1cc([N+](=O)[O-])c2cccnc2c1Nc1cccc2cccnc12` showed a viability index of 0.209.

The compound `CN(C)CCNc1cc(-c2ccccc2)nc2ccccc12` came in with a viability index of 0.909.

For the compound `Cc1nc2ncccn2c1-c1csc(Nc2ccccn2)n1`, the viability index is 1.06. For the compound `O=[N+]([O-])c1ccc(-c2ccc(C=NNc3nc(Nc4ccccc4)nc(Nc4ccccc4)n3)o2)cc1`, the viability index was 0.626. In turn, `C=CCN1C(=O)C(=C2Sc3ccc(OC)cc3N2C)SC1=Nc1ccccc1-c1ccccc1` had a viability index of 0.448. On to `Cn1c(SCc2cccc([N+](=O)[O-])c2)nc2c(c1=O)SCC2`, for which the viability index turned out to be 0.818. The value for `COc1ccc(Cl)cc1NC(=O)C1c2ccccc2C(=O)N(CC(C)C)C1c1cccs1` (stereo not drawn) was 0.426; that for `CC(C)c1nc(N2CCN(C(=S)NCc3ccccc3)CC2)c(C#N)c2c1COC(C)(C)C2` was 0.0888. Regarding `CCOC(=O)c1c(C)oc2c1C(=O)c1ccccc1C2=O`, the viability index was found to be 0.902. As to `NC12CC3CC(C1)CC(SSC14CC5CC(CC(N)(C5)C1)C4)(C3)C2`, the viability index turned out to be 0.11. The value for `COc1cccc(OC)c1C(=O)Nc1cc(C(F)(F)F)ccc1Cl` was 0.971; that for `CC(NCCCN(C)C)c1cc(C(C)(C)C)cc2c1CCC2(C)C` (stereo not drawn) was 0.283. The value for `CCOC(=O)c1c(-c2ccccc2)oc2c1C(=O)c1ccccc1C2=O` was 0.461; that for `O=[N+]([O-])c1ccc2nc(Nc3ccccc3)c(Nc3ccccc3)nc2c1` was 0.481. In the case of `CCCn1c(=N)c(C(=O)NC2CCCCC2)cc2c(=O)n3cccc(C)c3nc21`, the viability index came out at 1.15.

The compound `COc1cc(C=C(C#N)c2nc3ccccc3[nH]2)ccc1OCc1ccccc1Cl` came in with a viability index of 0.678. In the case of `O=C(NCc1ccccc1)C(c1ccc(F)cc1)N(Cc1ccco1)C(=O)c1cnccn1` (stereo not drawn) it was 0.72; in that of `COc1ccc(Nc2nc(NN=Cc3cccc([N+](=O)[O-])c3OC)nc(Nc3ccc([N+](=O)[O-])cc3)n2)cc1`, 0.469; in that of `CCN(C(C)=O)C1=C(N2CCOCC2)C(=O)c2ccccc2C1=O`, 0.538.

Turning to `O=C1C=C(Nc2cccc(C(F)(F)F)c2)C(=O)c2ccccc21`, the viability index was 0.0673.

On to `O=C(CCCCCN1C(=O)c2cccc3cccc(c23)C1=O)NO`, for which the viability index is 0.853.

In the case of `NC(=S)NN=Cc1cc([N+](=O)[O-])ccc1O`, the viability index worked out at 0.176. The value for `CNC1=C(N(Cc2ccc(Cl)c(Cl)c2)C(C)=O)C(=O)c2ccccc2C1=O` was 0; that for `CCN1C(=Cc2cccc[n+]2C)C=Cc2ccccc21` was 1.01. In the case of `CCOC(=O)C1=C(C)NC2=C(C(=O)CC(c3ccc(Cl)cc3)C2)C1c1ccc(Br)cc1` (stereo not drawn) it was 0.725. In the case of `Cc1ccc(-c2nc3cc(NC(=O)c4ccc([N+](=O)[O-])o4)ccc3o2)cc1Br` it was 0.0755. As to `Fc1cccc2sc(Nc3nc(-c4ccccn4)cs3)nc12`, the viability index came to 0.322. The value for `COc1ccc(C2CC(=O)C3=C(C2)NC(=O)CC3c2ccc([N+](=O)[O-])cc2)cc1OC` (stereo not drawn) was 0.406; that for `CCCC(=O)N1CCN(c2nc(Cc3ccccc3)c3c(c2C#N)CC(C)(C)OC3)CC1` was 0.568. In the case of `N#CC(=CC=Cc1ccc([N+](=O)[O-])o1)c1nc2ccccc2[nH]1` it was 0.0143; in that of `CCCCOc1ccc(N(C(C)=O)C2=C(N3CCCCC3)C(=O)c3ccccc3C2=O)cc1`, 0.301; in that of `Cc1c(Cl)cccc1NC(=O)CCC(=O)NNC(=O)c1ccccc1`, 0.9.
